Screen size: about 310,000 compounds; about 14,000 (4.5%) showed an effect of 50% or more. Effects have a minus sign here. What follows is part of a selection rich in strong results, with near analogues and random picks from the rest.
Biological target: human ether-à-go-go-related gene (hERG) potassium channel (human, UniProt Q12809)
Experiment: primary screen, population patch clamp on CHO cells stably expressing hERG; higher = less effect of the substance
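Further: peak tail current of the secondary pulse compared with the same well before compound.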

Chain of human ether-à-go-go-related gene (hERG) potassium channel (Q12809 whole entry, looked up): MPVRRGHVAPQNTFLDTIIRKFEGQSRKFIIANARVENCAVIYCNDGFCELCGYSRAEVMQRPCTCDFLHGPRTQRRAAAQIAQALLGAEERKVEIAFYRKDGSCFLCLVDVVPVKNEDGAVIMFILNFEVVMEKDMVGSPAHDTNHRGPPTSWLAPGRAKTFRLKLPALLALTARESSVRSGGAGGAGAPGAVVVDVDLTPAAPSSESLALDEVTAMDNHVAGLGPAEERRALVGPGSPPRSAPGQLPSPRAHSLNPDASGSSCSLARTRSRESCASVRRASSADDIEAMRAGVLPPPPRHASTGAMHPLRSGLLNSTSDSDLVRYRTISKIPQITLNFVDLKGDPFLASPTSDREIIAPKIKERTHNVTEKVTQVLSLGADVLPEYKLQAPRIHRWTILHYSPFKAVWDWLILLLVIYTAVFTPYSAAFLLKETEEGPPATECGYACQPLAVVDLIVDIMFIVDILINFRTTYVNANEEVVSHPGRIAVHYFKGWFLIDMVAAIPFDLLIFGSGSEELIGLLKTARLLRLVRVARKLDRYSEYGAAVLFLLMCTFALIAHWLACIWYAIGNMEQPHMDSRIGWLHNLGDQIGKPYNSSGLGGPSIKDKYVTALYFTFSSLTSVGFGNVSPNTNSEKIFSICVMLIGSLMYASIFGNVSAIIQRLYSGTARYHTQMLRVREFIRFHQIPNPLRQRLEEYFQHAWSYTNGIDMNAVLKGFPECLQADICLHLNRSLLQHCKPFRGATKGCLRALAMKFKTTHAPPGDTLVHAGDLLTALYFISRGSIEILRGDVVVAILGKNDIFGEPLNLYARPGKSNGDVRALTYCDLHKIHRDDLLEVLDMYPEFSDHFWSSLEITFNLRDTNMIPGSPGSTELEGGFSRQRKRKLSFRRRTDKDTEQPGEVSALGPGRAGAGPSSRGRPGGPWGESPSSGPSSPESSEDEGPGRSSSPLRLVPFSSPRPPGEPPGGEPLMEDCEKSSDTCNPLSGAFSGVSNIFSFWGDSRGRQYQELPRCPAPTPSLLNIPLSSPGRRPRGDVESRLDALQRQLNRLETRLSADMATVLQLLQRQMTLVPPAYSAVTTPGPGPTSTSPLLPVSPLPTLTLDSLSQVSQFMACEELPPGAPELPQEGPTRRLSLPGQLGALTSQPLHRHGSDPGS

Compound	hERG current change (%, negative = inhibition) at 10uM [%]
Cc1ccc(Cl)c(NC(=S)N(CCCN2CCOCC2)Cc2ccco2)c1	-35.3
O=C(C(NS(=O)(=O)c1cccc2nsnc12)c1ccccc1)N1CCN(c2ccccc2)CC1 (stereo not shown)	-71.4
O=C(c1cc([N+](=O)[O-])cc([N+](=O)[O-])c1)N1CCCc2ccccc21	-16.3
Cc1ccc(C(=O)N/C(=C\c2ccco2)C(=O)NCCN2CCCCC2)cc1C	-60.1
CCNc1nn2ccccc2c1/C=C(\C#N)C(=O)OCC	-4.06
Cc1ccc(C(C)C)c(OCCCn2ccnc2C)c1.O=C(O)C(=O)O	-63.8
CNc1oc(C)nc1S(=O)(=O)c1ccc(C)cc1	10.6
COC(=O)[C@H](C)NC(=O)NCc1ccccc1	1.58
CC(OC(=O)c1ccc(Br)c(S(=O)(=O)N2CCOCC2)c1)C(=O)NC1CCCCC1C (stereo not shown)	-49.9
Cc1ccccc1C(=O)NC1CCN(CC(=O)NCc2ccc(F)cc2)CC1	-44.2
CCOC(=O)c1ccc(Nc2ncnc3ccc(C)cc23)cc1	6.65
COc1cc(/C=N/NC(=O)COc2ccccc2[N+](=O)[O-])ccc1OC(=O)c1ccco1	-1.29
O=C(NCCCn1ccnc1)c1cn(-c2ccccc2)nc1-c1ccc(F)cc1	-64
O=C(CN1CCN(Cc2ccc(Cl)cc2)CC1)N/N=C/c1ccccc1F	-68.7
Cc1ccc2c(c1)cc(CN(Cc1cccnc1)C(=O)c1ccccc1)c1nnnn12	-78
COc1ccccc1NC(=O)Cn1cnc2c(nc3n2CCCCC3)c1=O	-11.4
Cc1ccc(NC(=O)CCN2CCN(C/C=C/c3ccccc3)CC2)cc1C.Cl	-71.8
COc1ccc(CCNC(=O)CCC(=O)Nc2nnc(C(C)C)s2)cc1OC	10.4
COc1cc(N(C)C)c([N+](=O)[O-])cc1C(=O)N1CCN(Cc2ccccc2)CC1	9.99
Cc1ccc(S(=O)(=O)c2nc(NCCN(C)C)sc2Cl)cc1	-69.5
CCOC(=O)/C(C#N)=C/c1cccn1-c1ccc(Cl)cc1	2.73
Cc1ccc(NC(=O)COC(=O)CCC(=O)c2ccc(Cl)cc2)cc1S(=O)(=O)N(C)C	-1.5

Compound	hERG current change (%, negative = inhibition) at 10uM [%]
Cc1ccc2c(CC(=O)NCCc3ccc(S(N)(=O)=O)cc3)coc2c1	-2.43
CC1=C(C(=O)Nc2ccccc2C(=O)NCCCOC(C)C)SCCO1	14
c1ccc(C2=Nn3c(nnc3-c3cccnc3)SC2)cc1	-25.4
COc1cccc(C(=O)Nc2cc(-c3cn4cccnc4n3)ccc2C)c1	-12
CCOc1cc(C)c(S(=O)(=O)Nc2ccc3cn[nH]c3c2)cc1C	25.2
CC1CCCCC1NC1CCN(C)CC1 (stereo not shown)	23.9
CN(C)S(=O)(=O)Nc1cccc(-c2cn3c(n2)SCC3)c1	11.2
O=c1[nH]nc(Cc2ccc(Cl)cc2)c2ccccc12	8.04
c1ccc(-c2nc(C3CCCCC3)c3ccccc3n2)cc1	10.7
CCCS(=O)(=O)c1c(S(=O)(=O)CCC)c2cc(CC)ccn2c1C(=O)OC	-29.2
CCCC(=O)Nc1nnc(-c2ccccc2)o1	7.03
CC1CCCN(CCOc2cccc(Oc3ccccc3)c2)C1.O=C(O)C(=O)O (stereo not shown)	-64.7
Cc1cc2c(C)nc(N/N=C/c3ccccc3)nc2o1	-27.6
Cc1cccc(CN2CCN(C(c3ccccc3)c3ccc(Cl)cc3)CC2)c1.Cl (stereo not shown)	18.5
Cc1cc2ccccc2c(=O)n1CC(=O)NCc1ccco1	13.8
COc1ccccc1C(=O)NCCC(=O)NC(C)c1ccc(-n2ccnc2)cc1 (stereo not shown)	-17.1
CCOC(=O)c1[nH]c(C)c(C(=O)Nc2ccccc2F)c1C	-11.2
Cc1cc(C)nc(NS(=O)(=O)c2ccc(NC(=O)COc3ccccc3F)cc2)n1	4.9
CC1=Nc2ccccc2NC(=O)C1Sc1nnc(C)s1 (stereo not shown)	-12.6
Clc1ccc(-c2csc(Nc3cccnc3)n2)cc1	13.5
O=C(CSc1ccc2ccccc2c1)NC1CCCc2ccccc21 (stereo not shown)	8.2
CCC(C)(C)n1nnnc1C(C(C)C)N(Cc1cccnc1)Cc1ccco1 (stereo not shown)	-2.92

Compound	hERG current change (%, negative = inhibition) at 10uM [%]
CN(C)CCCn1c(=O)n(Cc2ccccc2)c(=O)c2c3c(sc21)CCCCC3	-58.9
O=C1N=C(N2CCOCC2)S/C1=C/c1cccs1	-5.52
Cl.c1ccc2c(c1)N1CCCN=C1N2CCN1CCCCC1	-62.8
CC1CC(C)CN(C(=O)CCCn2c(=O)c3cccn3c3cccnc32)C1 (stereo not shown)	-11
C=CCn1c(C)cc(C(=O)COC(=O)c2cncc(Br)c2)c1C	-55.9
CCOc1ccc(CNC(=O)C(C)n2nc(C)c3c(C)n(-c4ccccc4)nc3c2=O)cc1 (stereo not shown)	-16.1
CCCCc1cc(O)c(CCCC)c(O)c1	-34.1
CN1CCN(C(=O)C2CCCN(S(=O)(=O)c3ccc(F)cc3)C2)CC1 (stereo not shown)	19.9
Cc1c(C(=O)Nc2ccccc2)cnn1-c1ccccc1	-3.03
CCOC(=O)c1cnc2c(Cl)cc(Cl)cc2c1NCCCN1CCOCC1	-4.47
COc1ccc(N2CCN(C(=O)C3CCN(S(=O)(=O)c4ccc(C)cc4)CC3)CC2)cc1	-10.2
CN(Cc1ccccn1)C(=O)C1CCC(=O)N(Cc2cccc(C(F)(F)F)c2)C1 (stereo not shown)	-15.7
COC(=O)c1ccc(Nc2nc(C)cc(C)n2)cc1	10.9
COc1ccc(C2C(C(=O)c3ccco3)=C(O)C(=O)N2CC2CCCO2)cc1OC (stereo not shown)	24.1
CC(=O)c1cc(CN2CCN(Cc3ccccc3)C(CCO)C2)cs1 (stereo not shown)	2.03
N[C@@H](Cc1ccc(O)c(I)c1)C(=O)O	17.6
CCCOC(c1ccccc1)(c1ccccc1)C(Oc1nc(C)cc(C)n1)C(=O)O (stereo not shown)	21.5
Cc1cccc(N2CCN(Cc3cc(=O)n4ccsc4n3)CC2)c1C	-37.1
O=C(NCCCC1CCCC1)C1CCC(=O)N(Cc2ccccc2F)C1 (stereo not shown)	-9.03
O=C(C1CCCN(S(=O)(=O)c2ccccc2)C1)N1CCCCC1 (stereo not shown)	7.94
